Records with an inconclusive call do not appear. Where a call stands in place of a potency, no number is given. Activity calls are given as the source filed them. Calls come from the whole dose curve.

The nature of this assay: qHTS for Inhibitors of Cell Surface uPA Generation: Wild-type Protective Antigen (WT-PrAg) Counterscreen for Cherry-picked Compounds. To be noted: cells, WT protective antigen toxicity counterscreen; series mostly up to 115 µM. (In qHTS, concentration-response curves come from the screen itself.)
As for `OCC[C@@H]1C[C@H](O)[C@@H](O)[C@]2(OCCc3ccccc32)O1`, the Potency entry was “inactive”.
As to `CCOC(=O)CC(=O)CSc1nc2c(C)c(C)ccc2cc1C`, the Potency result was “inactive”.
With `CC(C)NCC1CCc2cc(CO)c([N+](=O)[O-])cc2N1` (stereo not given), the Potency entry is “inactive”.
Take `COC(=O)CCNS(=O)(=O)c1ccc2nsnc2c1`: the Potency result was “inactive”.
The entry for `COc1cc(CN2CCNC(=O)C2CC(=O)NCCCC2CCCC2)cc(OC)c1` (stereo not given) is “inactive”; for `Cc1cnc(C(=O)OCC(=O)Nc2ccc3c(c2)OCCO3)cn1` it is “inactive”.
As to `CC(C)c1ccc(NC(=O)COc2ccc(S(=O)(=O)N3CCOCC3)cc2)cc1`, the Potency entry was “inactive”.
On to `COc1ccccc1NC(=O)Cn1ncc2c1-c1ccccc1OC2`, for which the Potency entry was “inactive”.
For `Fc1ccc(CNc2ccccn2)cc1`, the Potency entry is “inactive”.
Regarding `O=C1CC(/C=C/c2ccc(Cl)cc2)=Nc2ccccc2N1`, the Potency entry was “inactive”.
As for `CC(C)C[C@H]1CN([C@@H](CC(C)C)CN2CCCC2CN2C(=S)NC[C@@H]2Cc2ccc(O)cc2)C(=S)N1CC1CCCCC1` (stereo not given in full), the Potency result was “inactive”.
Consider `C=CCNC(=S)NCC=C`, for which the Potency entry was “inactive”.
Turning to `CC(C)C(NC(=O)Cc1ccccc1)C(=O)N1CCN(c2cccc(Cl)c2)CC1` (stereo not given), the Potency result is “inactive”.
The same measure for `CC(C)c1ccc(SCc2noc(C(=O)NCC3CCCO3)c2C(=O)O)cc1` (stereo not given): “inactive”; for `CC1Cc2nc(SCC(=O)N3CCCC3)n(C)c(=O)c2S1` (stereo not given): “inactive”; for `COC(=O)/C(C#N)=C\c1c(OC)[nH]c2ccccc12`: “inactive”.
`CCc1ccc(NC(=O)Cn2cnc([N+](=O)[O-])c2)cc1`: the Potency result was “inactive”.
As to `COc1cc(/C=N/NC(=O)Cc2csc(C)n2)ccc1OCC(C)C`, the Potency entry was “inactive”.
The same measure for `COc1ccc(C(=O)NCCOC(C)C)cc1OC1CCN(C(C)=O)CC1`: “inactive”; for `COc1cc(CNCCc2ccccc2)cc(Br)c1OCC(=O)Nc1ccccc1C`: “inactive”.
The entry for `COc1ccccc1N1CCN(Cc2ccc(SC)cc2)CC1` is “inactive”; for `CC/C(=N\Nc1ccccc1[N+](=O)[O-])c1ccc(O)cc1` it is “inactive”.
Turning to `Cc1cccc(-c2nc(CS(=O)CC(=O)NCc3cccs3)c(C)o2)c1` (stereo not given), the Potency result was “inactive”.
The entry for `O=C(CN1C(=O)CSCC1=O)NCc1ccc(F)cc1` is “inactive”; for `CNS(=O)(=O)c1cc(-c2nnc(Nc3ccc(CC(N)=O)cc3)c3ccccc23)ccc1C` it is “inactive”.
On to `COCC(=O)N1Cc2ccccc2-n2nncc2C1`, for which the Potency entry is “inactive”.
As to `O=C(C1CCN(c2nnc(N3CCCC3=O)s2)CC1)N1CCN(c2cccc(C(F)(F)F)c2)CC1`, the Potency result was “inactive”.
For the molecule `O=C(C[C@@H]1C/C=C\C[C@H](Cc2ccc(F)cc2)C(=O)OC[C@H]2CCCN2C1=O)N[C@H](CO)Cc1ccccc1`, the Potency entry is “inactive”.
The same measure for `COc1ccc2nc(C)cc(Nc3ccccc3O)c2c1`: “inactive”; for `COc1cc2cc(CN(CCN3CCOCC3)C(=O)Nc3ccc(F)cc3)c(=O)[nH]c2cc1OC`: “inactive”; for `O=C(NCCOc1ccc(F)cc1)C1CCN(S(=O)(=O)c2ccccc2)CC1`: “inactive”.
The entry for `COC(=O)C1C(=O)c2c([nH]c(C(=O)OC3CCCCC3)c2C)CC1C` (stereo not given) is “inactive”.
The entry for `CCN1CCCCC(=N/O)/C(=N/O)CCCC1` is “inactive”; for `COc1ccccc1NNC(=O)C(O)(c1ccccc1OC)c1ccccc1OC` it is “inactive”; for `CCS(=O)(=O)N1CCC(C(=O)NCc2ccc(OC)cc2OC)CC1` it is “inactive”.
As to `Cc1ccccc1NC(=O)N1CCN(c2ncccn2)CC1`, the Potency result is “inactive”.
The entry for `C=CCOC(=O)C1=C(C)NC(C)=C(C(=O)OCC=C)C1c1cn(-c2ccccc2)nc1-c1ccco1` is “inactive”.
The same measure for `CNC(=O)[C@@H]1CCC(=O)N1`: “inactive”; for `CCc1c(C)sc(NC(=S)N2CC(C)OC(C)C2)c1C(=O)OC` (stereo not given): “inactive”; for `COc1cc(NC(=S)NCCc2ccc(S(N)(=O)=O)cc2)c(OC)cc1Cl`: “inactive”.

These data come from PubChem BioAssay AID720518 (National Center for Advancing Translational Sciences (NCATS), 2013).
